Reference: PubChem BioAssay (NCATS)
Inconclusive results are not listed. A call without a number means that no potency is given here. Calls of active or inactive are those of the source. Calls follow the shape of the dose curve; as a rule, active = well fitted curve in the direction sought with a large enough effect; inconclusive = small, poorly fitted or top-dose-only effect, or another doubt; inactive = no such curve, though single readings can be large; an effect the other way counts as inactive or inconclusive.

What was measured:
[1] = Cell Viability - LYMP2-001 (AID 921);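 also: cells exposed to compound for 24 h at 37 °C; nearly all actives have a fitted effect of over 70% in size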; also: potency is read from the fitted curve at half-maximal effect
In short: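 A lymphoblastoid cell line of human origin was treated with library compounds across a concentration series for 24 hours, and viable cell number was estimated from ATP-driven luciferase light output. Hill modeling gave AC50.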

[2] = MultiTox-Fluor Cytotoxicity Assay - LYMP1-001 - Dead Cells (AID 946);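 also: cells exposed to compound for 16 h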; also: potency is read from the fitted curve at half-maximal effect
In short: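 AC50 from Hill fit of concentration-response; data normalized to DMSO (basal) and 15 uM tetraoctylammonium bromide (100%). LYMP1-001 lymphoblastoid cells, 2500/well, 16 hr compound at 37 C; dead-cell protease fluorescence, Ex/Em 485/520.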

[3] = MultiTox-Fluor Cytotoxicity Assay - LYMP1-001 - Live Cells (AID 947); also: potency is read from the fitted curve at half-maximal effect
[4] = Confirmation and Secondary Assay for Modulators of Hemoglobin Beta Chain Splicing at IVS2 654 locus (AID 910)
In short: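 HeLa cells stably carrying EGFP interrupted by mutant beta-globin IVS2-654 intron (CMV-driven) were treated with compound for 2 days at 37C; corrected splicing was scored as total peak GFP intensity per well (488 nm excitation, 500-520 nm emission).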

[5] = Confirmation and Secondary Assay for Modulators of Hemoglobin Beta Chain Splicing at IVS2 705 locus (AID 930);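 also: HeLa cells stably expressing the EGFP-705 splicing reporter; GFP fluorescence per well restored by corrected splicing of the IVS2-705 intron in EGFP; series mostly up to about 46 µM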
In short: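 HeLa cells stably carrying EGFP interrupted by mutant beta-globin intron 2 (IVS2-705) treated 2 days at 37C with compound; 500 nM antisense PNA as control. Correct splicing read as total peak GFP intensity per well by laser-scanning cytometry.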

[6] = target: Muscarinic acetylcholine receptor M1 (Rattus norvegicus) (UniProt P08482); assay: qHTS Assay for Antagonists of Acetylcholine Muscarinic M1 Receptor: Measurement of IP-One Response (AID 944); also: nearly all actives have a fitted effect of over 75% in size; also: potency is read from the fitted curve at half-maximal effect
In short: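 CHO cells expressing rat M1 receptor, recovered overnight, were pre-incubated 10 min with compound, then stimulated 30 min with carbachol at EC80 (200 nM) in LiCl-containing buffer, pH 7.4. IP1 accumulation was read by HTRF (620/665 nm).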

[7] = target: Pyruvate kinase (Leishmania mexicana) (UniProt Q27686); assay: qHTS Validation Assay for Inhibitors of Leishmania Mexicana Pyruvate Kinase (AID 945)
In short: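 Eight-point qHTS titrations in triplicate, data normalized to DMSO neutral control. Reaction: 0.2 nM LmPYK E451W mutant, 0.5 mM PEP, 0.1 mM ADP, 7 mM MgCl2, pH 7.2, one hour at room temperature; luminescent ATP detection.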

[8] = qHTS Assay for Identification of Small Molecule Agonists for Thrombopoietin (TPO) Signaling Pathway (AID 917)
In short: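 IL-3-dependent murine pro-B Ba/F3 cells, stably transfected with human TPO receptor and GpIIb-promoter luciferase, are incubated 24 hrs at 37 C with test compound and 26 pM TPO; luciferase signal is read after 10 min at room temperature.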

[9] = target: Muscarinic acetylcholine receptor M1 (Rattus norvegicus) (UniProt P08482); assay: qHTS Assay for Antagonists of Acetylcholine Muscarinic M1 Receptor: Kinetic Measurement of Intracellular Calcium Response (AID 943); also: nearly all actives have a fitted effect of over 75% in size; also: potency is read from the fitted curve at half-maximal effect
In short: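 CHO cells stably expressing rat M1 were loaded with no-wash Fluo-4 dye for 1 h at 37C, pre-incubated 10 min with compound, then challenged with EC80 carbachol (100 nM final); kinetic calcium read 4 min, peak/basal ratio.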

[10] = qHTS Assay for Identification of Small Molecule Antagonists for Thrombopoietin (TPO) Signaling Pathway (AID 918); details: TPO-dependent cell signaling reporter, antagonist mode; also: potency is read from the fitted curve at half-maximal effect; nearly all actives have a fitted effect of over 60% in size
Method: NIH Molecular Libraries Screening Centers Network [MLSCN]
NIH Chemical Genomics Center [NCGC]
The thrombopoietin (TPO) signaling pathway was assayed in murine Ba/F3 cells stably transfected with the human TPO receptor and a luciferase reporter gene controlled by the Glycoprotein IIb promoter (provided by Axxam). BaF3 cells are an IL-3-dependent pro B cell line that upon TPO stimulation, undergo cell division and induce the megakaryocyte marker, Glycoprotein IIb. The assay was screened at the EC50 of TPO (26 pM) to identify inhibitors of the pathway.
NCGC Assay Protocol Summary:
Cells were maintained at 37 C and 5% CO2in RPMI with 10% fetal bovine serum, 0.5 ng/mL murine IL-3, 100U/ml penicillin and 100 ug/ml streptomycin. Prior to plating, cells were incubated overnight in medium without IL-3. Cells were plated at 250 cells/5uL/well into white solid 1536-well plates, 23 nL of compounds were delivered by a pin tool, and 1 uL of TPO (26 pM final concentration in IL-3 deficient medium) was added. Following 24 hrs of incubation at 37 C and 5% CO2, 4 uL of Steadylite detector mix (PerkinElmer) was added, the plates incubated at room temperature for 10 min and luminescence was measured for 10 s and 2X binning by a ViewLux detector (Perkin Elmer).

Chain of Pyruvate kinase (Leishmania mexicana) (Q27686 2-499 E452W): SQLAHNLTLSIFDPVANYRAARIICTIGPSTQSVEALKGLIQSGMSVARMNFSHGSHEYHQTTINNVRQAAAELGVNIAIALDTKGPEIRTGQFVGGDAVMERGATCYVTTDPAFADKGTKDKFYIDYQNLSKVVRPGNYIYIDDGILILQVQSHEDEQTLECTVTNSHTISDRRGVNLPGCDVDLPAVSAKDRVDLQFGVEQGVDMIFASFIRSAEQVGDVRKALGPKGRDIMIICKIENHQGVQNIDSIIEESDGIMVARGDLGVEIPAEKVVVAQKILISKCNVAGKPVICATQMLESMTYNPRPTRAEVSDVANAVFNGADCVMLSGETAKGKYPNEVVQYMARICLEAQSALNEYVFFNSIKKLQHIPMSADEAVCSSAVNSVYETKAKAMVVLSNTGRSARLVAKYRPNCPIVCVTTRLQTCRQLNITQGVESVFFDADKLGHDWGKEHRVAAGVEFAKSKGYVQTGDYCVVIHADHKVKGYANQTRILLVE
Chain of Muscarinic acetylcholine receptor M1 (Rattus norvegicus) (P08482 whole entry, looked up): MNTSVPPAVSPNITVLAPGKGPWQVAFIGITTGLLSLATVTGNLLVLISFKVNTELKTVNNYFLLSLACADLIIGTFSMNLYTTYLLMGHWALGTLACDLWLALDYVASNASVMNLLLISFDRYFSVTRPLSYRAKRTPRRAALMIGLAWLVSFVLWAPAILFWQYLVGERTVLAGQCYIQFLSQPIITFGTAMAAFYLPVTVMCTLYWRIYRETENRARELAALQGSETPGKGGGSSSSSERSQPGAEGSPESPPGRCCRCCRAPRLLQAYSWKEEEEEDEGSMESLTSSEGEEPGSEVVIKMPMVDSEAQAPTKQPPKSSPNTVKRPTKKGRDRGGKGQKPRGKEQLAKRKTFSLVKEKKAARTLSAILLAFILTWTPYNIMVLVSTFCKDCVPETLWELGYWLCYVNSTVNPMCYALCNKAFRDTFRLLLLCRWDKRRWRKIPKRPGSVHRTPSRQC

## O=C(Oc1ccccc1)c1ccccc1O
[1]
  Potency: inactive
[2]
  Potency: inactive
[3]
  Potency: inactive

## C1N2CN3CN1CN(C2)C3
[4]
  outcome: inactive
[5]
  outcome: inactive

## CC(=O)OCC[N+](C)(C)C
[4]
  outcome: inactive
[5]
  outcome: inactive

## CC(C)(c1ccc(O)cc1)c1ccc(O)cc1
[1]
  Potency: inactive
[2]
  Potency: inactive
[3]
  Potency: inactive

## CCCC(=O)c1cc(O)c(O)cc1O
[1]
  Potency: inactive
[2]
  Potency: inactive
[3]
  Potency: inactive

## O=C(O)/C=C(\CC(=O)O)C(=O)O
[4]
  outcome: inactive
[5]
  outcome: inactive

## CN(C)c1cc2c(Nc3ccc4c(cnn4Cc4ccccc4)c3)ncnc2cn1
[6]
  Potency: 11.2 µM (active)
[7]
  outcome: inactive

## CC(C)(C)c1ccc(O)c(O)c1
[1]
  Potency: 31.6 µM (active)
[2]
  Potency: inactive
[3]
  Potency: inactive

## Nc1c2ccccc2nc2ccccc12
[4]
  outcome: inactive
[1]
  Potency: 12.6 µM (active)
[5]
  outcome: inactive
[2]
  Potency: 12.6 µM (active)
[3]
  Potency: inactive

## Brc1ccccc1-c1ccccc1
[1]
  Potency: inactive
[2]
  Potency: inactive
[3]
  Potency: inactive

## C[N+](C)(C)CCO
[4]
  outcome: inactive
[8]
  outcome: inactive
[5]
  outcome: inactive
[6]
  Potency: inactive
[7]
  outcome: inactive

## Brc1ccc([C@H]2CN3CCSC3=N2)cc1
[9]
  Potency: 12.6 µM (active)
[7]
  outcome: inactive

## Cc1cc(C(C)(C)C)c(O)c(C(C)(C)C)c1
[4]
  outcome: inactive
[1]
  Potency: inactive
[5]
  outcome: inactive
[2]
  Potency: inactive
[3]
  Potency: inactive

## CCCCC(CC)COC(=O)c1ccccc1C(=O)O (stereo not given)
[1]
  Potency: inactive
[2]
  Potency: inactive
[3]
  Potency: inactive

## Oc1ccccc1
[1]
  Potency: inactive
[2]
  Potency: inactive
[3]
  Potency: inactive

## CCN(CC)CCOc1ccc(/C(=C(\Cl)c2ccccc2)c2ccccc2)cc1
[4]
  outcome: inactive
[5]
  outcome: inactive

## O=C(NO)c1ccccc1
[1]
  Potency: inactive
[2]
  Potency: inactive
[3]
  Potency: inactive

## O=C1NC(c2cccc([N+](=O)[O-])c2)=CCN1c1ccccc1O
[8]
  outcome: inactive
[9]
  Potency: inactive
[6]
  Potency: inactive
[7]
  outcome: inactive

## CCCCCCCCCCCCCCCC[n+]1ccccc1
[1]
  Potency: 10 µM (active)
[2]
  Potency: 10 µM (active)
[3]
  Potency: 20 µM (active)

## NC(N)=NCCCCN=C(N)N
[4]
  outcome: inactive
[8]
  outcome: inactive
[5]
  outcome: inactive
[6]
  Potency: 10 µM (active)
[7]
  outcome: inactive

## C1=CC2C3C=CC(C3)C2C1 (stereo not given)
[1]
  Potency: inactive
[2]
  Potency: inactive
[3]
  Potency: inactive

## CC(NCCC(c1ccccc1)c1ccccc1)c1ccccc1 (stereo not given)
[4]
  outcome: inactive
[5]
  outcome: inactive

## COc1ccccc1N1CCN(CCN2C(=O)CC3(CCCC3)CC2=O)CC1
[7]
  outcome: inactive

## c1ccc2occc2c1
[1]
  Potency: inactive
[2]
  Potency: inactive
[3]
  Potency: inactive

## CCOC(=O)NNc1nncc2ccccc12
[4]
  outcome: inactive
[5]
  outcome: inactive

## Cc1ccc2c(Cl)cc(Cl)c(O)c2n1
[4]
  outcome: inactive
[5]
  outcome: inactive

## CC(C)N(CCC(=O)c1ccc2ccccc2c1)Cc1ccccc1
[10]
  Potency: 2.51 µM (active)
[9]
  Potency: inactive
[6]
  Potency: inactive
[7]
  outcome: inactive

## O=[N+]([O-])c1ccc(-c2nc(-c3ccc(F)cc3)c(-c3ccncc3)[nH]2)cc1
[10]
  Potency: 12.6 µM (active)
[9]
  Potency: inactive
[7]
  outcome: inactive

## COc1cc(C=O)ccc1O
[1]
  Potency: inactive
[2]
  Potency: inactive
[3]
  Potency: inactive

## OCc1c[nH]c2ccccc12
[4]
  outcome: inactive
[1]
  Potency: inactive
[5]
  outcome: inactive
[2]
  Potency: inactive
[3]
  Potency: inactive

## CC(=O)OC/C=C(C)/C=C/C=C(C)/C=C/C1=C(C)CCCC1(C)C
[4]
  outcome: inactive
[5]
  outcome: inactive
[3]
  Potency: inactive

## Cn1cnc2c(NCc3ccccc3)nc(NCCO)nc21
[8]
  outcome: inactive
[9]
  Potency: inactive
[6]
  Potency: inactive
[7]
  outcome: inactive

## Cc1ccc(O)cc1
[4]
  outcome: inactive
[1]
  Potency: inactive
[5]
  outcome: inactive
[2]
  Potency: inactive
[3]
  Potency: inactive

## Nc1cccc2c(N)cccc12
[1]
  Potency: inactive
[2]
  Potency: inactive

## Nc1ncnc2nc[nH]c12
[4]
  outcome: inactive
[5]
  outcome: inactive

## O=C(c1ccccc1)c1ccccc1
[1]
  Potency: inactive
[2]
  Potency: inactive
[3]
  Potency: inactive

## COC(=O)c1c(Cl)c(Cl)c(C(=O)OC)c(Cl)c1Cl
[4]
  outcome: inactive
[5]
  outcome: inactive

## CC(C)C(C)(C)C(C)(C)C(C)(C)S
[1]
  Potency: inactive
[2]
  Potency: inactive
[3]
  Potency: inactive
